Reference: PubChem BioAssay AID1159580 (chemical genetic matrix, 2015)
The campaign covered roughly 5,500 compounds. About 2,000 (36%) were called active. Another 18% or so got no clear call; they are omitted. Rule as the data show it: active = normalized growth mostly below about 0.91 (no sharp cut-off); inconclusive = no clear call, values can overlap the other calls; inactive = mostly above about 0.92. This is one part of the list.

Test: chemical genetic growth profiling, strain panel (AID 1159580);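 also: tested at 20 µM; growth read once vehicle control cultures reached saturation at 30 °C; 1 = growth at the plate median or of vehicle wells; lower values mean less growth of the strain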
Conditions: S. cerevisiae deletion strains, growth OD
[1] = locus YDR150W, strain NUM1, active compounds read low
[2] = locus YGR078C, strain PAC10, active compounds read low
[3] = locus YMR263W, strain SAP30, active compounds read low
[4] = locus YNL322C, strain KRE1, active compounds read low
[5] = locus YPL055C, strain LGE1, active compounds read low
[6] = locus YPL241C, strain CIN2, active compounds read low
[7] = locus YAL040C, strain CLN3, active compounds read low
[8] = locus YER002W, strain NOP16, active compounds read low
[9] = locus YNL175C, strain NOP13, active compounds read low
[10] = locus YNL197C, strain WHI3, active compounds read low
[11] = locus YNL224C, strain SQS1, active compounds read low
[12] = locus YOR083W, strain WHI5 (second series), active compounds read low

Measured: normalized growth

NNC(=S)Nc1cc(C(F)(F)F)ccc1Cl
active: locus YAL013W, strain DEP1, active compounds read low 0.926 | locus YBR229C, strain ROT2, active compounds read low 0.87 | locus YCL061C, strain MRC1, active compounds read low 0.828 | locus YDL101C, strain DUN1, active compounds read low 0.875 | locus YDL134C, strain PPH21, active compounds read low 0.86 | locus YEL061C, strain CIN8, active compounds read low 0.807 | [2] 0.848 | locus YHR030C, strain SLT2, active compounds read low 0.324 | locus YJR043C, strain POL32, active compounds read low 0.88 | locus YKL190W, strain CNB1, active compounds read low 0.64 | locus YLR039C, strain RIC1, active compounds read low 0.711 | locus YLR085C, strain ARP6, active compounds read low 0.298 | locus YLR262C, strain YPT6, active compounds read low 0.804 | locus YML094W, strain GIM5, active compounds read low 0.81 | locus YNL128W, strain TEP1, active compounds read low 0.858 | locus YNL153C, strain GIM3, active compounds read low 0.899 | locus YNL298W, strain CLA4 (second series), active compounds read low 0.408 | locus YNR030W, strain Alg12, active compounds read low 0.525 | [5] 0.786 | [6] 0.664 | locus YPR135W, strain CTF4, active compounds read low 0.373
inactive: [1] 0.872 | locus YGR229C, strain SMI1, active compounds read low 0.997 | locus YHR087W, strain rtc3, active compounds read low 0.938 | locus YJR075W, strain HOC1, active compounds read low 0.92 | locus YLR058C, strain SHM2 (second series), active compounds read low 0.977 | locus YMR219W, strain ESC1, active compounds read low 0.978 | [3] 0.914 | [4] 0.993

O=C1C=CC(=O)C=C1
inactive: [7] 0.986 | [8] 1 | [2] 0.912 | [3] 1 | locus YMR307W, strain GAS1, active compounds read low 1.04 | [9] 1.02 | [10] 1.05 | [11] 1 | [4] 0.99 | [12] 1.01 | [5] 0.979

CC(=O)O[C@H]1CC2(C)[C@@H](C[C@@H](O)[C@H]3[C@@]4(C)CC[C@@H](O)[C@@H](C)[C@@H]4CC[C@@]32C)C1=C(CCC=C(C)C)C(=O)O (some centres not stated)
inactive: [7] 1.02 | locus YCL061C, strain MRC1 (second series), active compounds read low 1.01 | [1] 1.02 | locus YDR363W, strain ESC2, active compounds read low 1.02 | [8] 1.04 | [2] 1.03 | [9] 1 | [10] 1 | [11] 0.974 | [4] 1.01 | [12] 0.996 | [6] 1.01
